Laboratory results published in PubChem BioAssay.
Active and inactive are the calls of the source. Unless noted, no rule for the calls is given here.

Assays:
[1] = compounds binding Alexa647 anti-His antibody – biochemical, small-molecule microarray, 635 nm fluorescence, artefact control for SMM control protein annotation, primary screen (AID 1128); details: higher = more signal;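 also: score merges feature fluorescence with signal-to-noise for each printed compound spot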
[2] = tested on: Human papillomavirus type 1a E7 protein (residues 1-88); test: HPV1a E7 small-molecule binders, primary screen, biochemical, small-molecule microarray, residues 1-88, 635 nm (AID 1129); details: small-molecule microarray binding, fluorescence 635 nm; higher = more signal
[3] = biological target: Focal adhesion kinase 1 (Homo sapiens) (UniProt Q05397); test: PTK2 protein binding on printed compound slides – biochemical, small-molecule microarray, 635/667 nm fluorescence, BSA, DTT, primary screen (AID 1130); details: 635 nm fluorescence, higher = more signal;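 also: composite of spot emission at 667 nm and signal to noise over triplicate slides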
[4] = tested on: Fibrinogen (Alexa647-labelled); test: Alexa647-fibrinogen binding to printed small molecules – biochemical, small-molecule microarray, 635/667 nm fluorescence, artefact control for SMM control-protein annotation, profiling panel (AID 1131); details: fibrinogen-A647 binding fluorescence, higher = more signal;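 also: z-score merges 667 nm fluorescence with per-spot signal-to-noise over triplicate slides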
[5] = biological target: Follistatin (Homo sapiens) (UniProt P19883); test: FST protein binding to printed compounds – biochemical, small-molecule microarray, 635/667 nm fluorescence, primary screen (AID 1132); details: 635 nm fluorescence, higher = more signal
[6] = biological target: Fibroblast growth factor 2 (Homo sapiens) (UniProt P09038); test: basic fibroblast growth factor binding to printed compounds – biochemical, small-molecule microarray, 635/667 nm fluorescence, primary screen (AID 1133); details: FGF2, fluorescence 635/667, higher = more signal
[7] = JC-1 mitochondrial potential readout, lung cancer cells – cell-based, A549, JC-1 fluorescence, basal, 24 h, 100 nL, profiling panel (AID 1138); details: higher = more signal;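 also: A549 lung adenocarcinoma cells under basal conditions with no added stimulus; test concentration not given here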
[8] = tested on: Lefty1; test: Lefty1 protein binding to printed compounds – biochemical, small-molecule microarray, 635/667 nm fluorescence, primary screen (AID 1139); details: fluorescence 635/667, higher = more signal
[9] = tested on: wheat germ agglutinin (Triticum aestivum), Alexa647-labelled; test: Alexa647-WGA lectin binding to printed small molecules – biochemical, small-molecule microarray, 635/667 nm fluorescence, artefact control for SMM control-protein annotation, profiling panel (AID 1140); details: WGA-A647 binding, 635 nm fluorescence, higher = more signal;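 also: score merges 667 nm feature emission with signal to noise over triplicate slides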
[10] = biological target: Luciferin 4-monooxygenase (Photinus pyralis) (UniProt P08659); test: inhibition of purified Photinus pyralis luciferase – biochemical, luminescence, purified enzyme, 2006 set, primary screen (AID 1141); details: purified firefly luciferase, SteadyGlo luminescence, 30 min; higher = more signal, called active from +8 up or from −8 down;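 also: cell-free assay with purified firefly luciferase at 100 ng per well in PBS; test concentration not given here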
[11] = tested on: Wnt5a (protein binding on small-molecule microarray); test: small molecules binding Wnt5a protein – biophysical, small-molecule microarray, 635/667 nm fluorescence, primary screen (AID 1142); details: 635 nm fluorescence, higher = more signal;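 also: fluorescence read at 667 nm with signal to noise per printed feature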
[12] = ATP-based viability of Huh7 replicon cells – cell-based, CellTiter-Glo luminescence, basal, 48 h, cytotoxicity control for HCV replication inhibitor project, primary screen (AID 1143); details: higher = more signal, called active from +8 up or from −8 down;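 also: Huh7 hepatoma cells carrying a hepatitis C replication reporter with no stimulus; test concentration not given here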
[13] = Pseudomonas biofilm growth suppression – PAO1 strain, BacTiter-Glo luminescence, LB-PBS, primary screen (AID 1144); details: P. aeruginosa PAO1 biofilm, 12 h, higher = more signal
[14] = basal CRE-LacZ reporter activity in PC12 – cell-based, unstimulated, primary screen (AID 1145); details: no forskolin, luminescence, 4.5 h, higher = more signal, called active from +8 up or from −8 down
[15] = forskolin-driven CRE-LacZ activity in PC12 – cell-based, CRE-LacZ reporter, forskolin-stimulated, primary screen (AID 1146); details: luminescence, 4.5 h, higher = more signal, called active from +8 up or from −8 down;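 also: PC12 cells with 6xCRE LacZ reporter stimulated by forskolin 10 µM; beta-galactosidase reporter signal reflecting CREB driven transcription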
[16] = biological target: Streptavidin (Streptomyces avidinii) (UniProt P22629); test: compounds binding control protein streptavidin – biophysical, small-molecule microarray, 635/667 nm fluorescence, artefact control for SMM compound annotation, primary screen (AID 1147); details: higher = more signal;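 also: signal reflects streptavidin binding to arrayed compounds as a control protein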
[17] = probe aInhba binding on compound microarray – biochemical, small-molecule microarray, 635/667 nm fluorescence, primary screen (AID 1148); details: higher = more signal;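 also: score merges 667nm spot fluorescence with signal-to-noise for antibody binding to printed compounds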
[18] = biological target: Torsin-1A (Homo sapiens) (UniProt O14656); test: TOR1A wild-type binding on microarray – cell lysate, small-molecule microarray, lysate, 635/667 nm, primary screen (AID 1149); details: COS7 hTOR1A-WT lysate, 635 nm fluorescence, higher = more signal
[19] = biological target: Torsin-1A (Homo sapiens) (UniProt O14656); test: torsin A mutant lysate binding on microarrays – cell lysate, small-molecule microarray, COS7 lysate, 635/667 nm fluorescence, primary screen (AID 1150); details: COS7 hTOR1A mutant lysate, 635 nm fluorescence, higher = more signal;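 also: score pools 667 nm emission and signal to noise measuring lysate protein binding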
[20] = tested on: Sonic hedgehog protein (Shh); test: Sonic hedgehog microarray binding compounds – biochemical, small-molecule microarray, 635/667 nm fluorescence, primary screen (AID 1151); details: 635 nm fluorescence, higher = more signal;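 also: Shh protein binding to compounds spotted on small-molecule microarray slides; score combines spot fluorescence intensity with signal-to-noise across triplicate slides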

Torsin-1A (Homo sapiens), sequence (O14656 whole entry, looked up): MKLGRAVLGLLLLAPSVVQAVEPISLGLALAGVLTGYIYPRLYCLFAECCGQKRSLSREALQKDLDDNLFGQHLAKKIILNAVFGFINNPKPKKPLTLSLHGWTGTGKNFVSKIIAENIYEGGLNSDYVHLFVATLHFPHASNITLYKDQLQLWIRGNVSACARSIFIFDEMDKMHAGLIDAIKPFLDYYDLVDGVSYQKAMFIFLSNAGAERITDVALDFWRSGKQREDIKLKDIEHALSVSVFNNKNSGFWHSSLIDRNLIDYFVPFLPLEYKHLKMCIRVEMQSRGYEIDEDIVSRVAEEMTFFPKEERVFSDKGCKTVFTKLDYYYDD
Luciferin 4-monooxygenase (Photinus pyralis), sequence (P08659 whole entry, looked up): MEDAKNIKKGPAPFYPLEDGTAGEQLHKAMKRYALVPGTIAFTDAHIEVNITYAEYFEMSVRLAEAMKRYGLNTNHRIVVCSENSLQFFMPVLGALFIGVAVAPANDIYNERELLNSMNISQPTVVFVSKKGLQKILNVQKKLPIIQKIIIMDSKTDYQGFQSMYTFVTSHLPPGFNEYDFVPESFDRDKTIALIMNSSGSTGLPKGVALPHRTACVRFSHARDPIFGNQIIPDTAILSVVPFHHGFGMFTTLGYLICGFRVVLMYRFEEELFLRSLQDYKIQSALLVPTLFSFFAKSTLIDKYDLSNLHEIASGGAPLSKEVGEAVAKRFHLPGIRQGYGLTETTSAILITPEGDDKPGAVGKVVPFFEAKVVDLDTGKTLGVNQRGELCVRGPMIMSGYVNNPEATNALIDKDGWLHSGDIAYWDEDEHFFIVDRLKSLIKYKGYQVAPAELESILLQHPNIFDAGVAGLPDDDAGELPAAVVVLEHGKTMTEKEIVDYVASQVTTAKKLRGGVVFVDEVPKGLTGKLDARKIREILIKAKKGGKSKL
Fibroblast growth factor 2 (Homo sapiens), sequence (P09038 whole entry, looked up): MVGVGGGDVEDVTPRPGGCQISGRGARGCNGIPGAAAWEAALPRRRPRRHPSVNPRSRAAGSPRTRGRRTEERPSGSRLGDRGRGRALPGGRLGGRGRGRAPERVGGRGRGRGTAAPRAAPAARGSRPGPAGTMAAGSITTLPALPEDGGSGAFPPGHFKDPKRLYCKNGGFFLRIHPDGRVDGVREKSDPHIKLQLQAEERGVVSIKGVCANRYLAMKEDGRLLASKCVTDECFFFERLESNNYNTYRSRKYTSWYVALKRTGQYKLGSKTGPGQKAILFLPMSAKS
Streptavidin (Streptomyces avidinii), sequence (P22629 whole entry, looked up): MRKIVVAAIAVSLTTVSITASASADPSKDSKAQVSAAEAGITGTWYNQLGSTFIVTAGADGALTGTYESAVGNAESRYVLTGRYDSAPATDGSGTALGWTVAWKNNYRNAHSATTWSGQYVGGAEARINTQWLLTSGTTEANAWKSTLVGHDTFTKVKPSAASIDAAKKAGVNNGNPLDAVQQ
Follistatin (Homo sapiens), sequence (P19883 whole entry, looked up): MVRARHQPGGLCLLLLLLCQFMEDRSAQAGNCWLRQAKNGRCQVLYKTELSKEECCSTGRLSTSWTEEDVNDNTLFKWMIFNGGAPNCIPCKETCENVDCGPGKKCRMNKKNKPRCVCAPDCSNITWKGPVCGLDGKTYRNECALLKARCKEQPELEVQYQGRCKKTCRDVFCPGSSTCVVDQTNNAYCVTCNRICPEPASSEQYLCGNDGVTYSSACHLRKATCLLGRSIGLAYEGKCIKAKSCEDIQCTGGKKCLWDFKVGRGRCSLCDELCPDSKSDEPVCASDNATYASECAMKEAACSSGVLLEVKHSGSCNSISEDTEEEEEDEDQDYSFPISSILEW
Focal adhesion kinase 1 (Homo sapiens), sequence (Q05397 whole entry, looked up): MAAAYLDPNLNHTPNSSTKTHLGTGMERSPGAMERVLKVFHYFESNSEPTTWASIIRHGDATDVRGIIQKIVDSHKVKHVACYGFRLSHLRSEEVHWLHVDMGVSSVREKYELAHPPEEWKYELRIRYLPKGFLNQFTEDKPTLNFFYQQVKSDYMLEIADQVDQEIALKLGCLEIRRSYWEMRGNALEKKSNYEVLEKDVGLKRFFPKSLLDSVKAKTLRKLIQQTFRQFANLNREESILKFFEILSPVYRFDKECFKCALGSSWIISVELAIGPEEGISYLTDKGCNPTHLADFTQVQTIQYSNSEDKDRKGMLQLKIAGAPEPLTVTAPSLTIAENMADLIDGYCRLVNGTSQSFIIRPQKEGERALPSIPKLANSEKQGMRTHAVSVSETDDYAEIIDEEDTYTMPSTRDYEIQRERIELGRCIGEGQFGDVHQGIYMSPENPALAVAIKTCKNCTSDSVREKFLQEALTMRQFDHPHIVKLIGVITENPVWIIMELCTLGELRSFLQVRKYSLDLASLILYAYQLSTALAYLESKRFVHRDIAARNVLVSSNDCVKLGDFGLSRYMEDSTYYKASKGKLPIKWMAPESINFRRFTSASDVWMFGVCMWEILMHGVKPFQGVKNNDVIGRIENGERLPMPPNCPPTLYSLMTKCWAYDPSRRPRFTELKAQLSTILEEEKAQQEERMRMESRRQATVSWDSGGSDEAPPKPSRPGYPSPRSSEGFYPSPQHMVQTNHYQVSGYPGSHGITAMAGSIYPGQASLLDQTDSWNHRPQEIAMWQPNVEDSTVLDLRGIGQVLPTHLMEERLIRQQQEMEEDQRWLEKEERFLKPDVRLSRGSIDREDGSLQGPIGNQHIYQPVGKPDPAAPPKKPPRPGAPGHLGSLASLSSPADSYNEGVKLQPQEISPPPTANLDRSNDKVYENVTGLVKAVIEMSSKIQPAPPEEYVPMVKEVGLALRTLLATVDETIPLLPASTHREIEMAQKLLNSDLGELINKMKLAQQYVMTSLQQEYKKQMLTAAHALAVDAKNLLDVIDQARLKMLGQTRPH

Row | SMILES | composite z-score [1] | composite z-score [2] | composite z-score [3] | composite z-score [4] | composite z-score [5] | composite z-score [6] | z-score [7] | composite z-score [8] | composite z-score [9] | z-score [10] | composite z-score [11] | z-score [12] | z-score [13] | z-score [14] | z-score [15] | composite z-score [16] | composite z-score [17] | composite z-score [18] | composite z-score [19] | composite z-score [20]
1 | CO[C@H]1O[C@H](CO)[C@@H](OC(=O)Nc2ccc(C(F)(F)F)cc2)[C@H](OC(=O)Nc2ccccc2)[C@@H]1OC(=O)Nc1ccccc1 | 0.817 | 1.18 | 0.132 | 0.944 | 1.21 | 0.21 | -0.191 | 0.41 | 0.58 | -0.72 (inactive) | 0.534 | -3.7 (inactive) | 0.724 (inactive) | 0.904 (inactive) | -1.01 (inactive) | 1.08 | -0.0538 | 0.146 | -0.0359 | 0.934
2 | COc1ccc([Si](C)(C)[C@@H]2[C@@H](CC(=O)N3Cc4ccccc4C[C@H]3CO)O[C@]3(C(=O)N(Cc4cccc(N5C(=O)COc6ccccc65)c4)c4ccccc43)[C@H]2C)cc1 | 1.16 | 1 | 0.261 | 0.269 | 1.26 | 1.76 | -0.0295 | 1.25 | 0.0948 | -0.438 (inactive) | -0.0857 | -4.33 (inactive) | -0.219 (inactive) | 3.56 (inactive) | -0.431 (inactive) | 0.535 | -0.18 | 0.718 | 0.301 | 1.57
3 | COc1ccc(C(=O)Nc2cccc(CN3C(=O)[C@@]4(O[C@@H](CC(=O)N5Cc6ccccc6C[C@H]5CO)[C@H]([Si](C)(C)c5ccc(OC)cc5)[C@H]4C)c4ccccc43)c2)cc1 | 1.37 | 0.86 | 0.469 | 0.622 | 1.13 | 1.25 | 0.68 | 1.57 | 0.29 | -1.52 (inactive) | 0.209 | -5.04 (inactive) | -0.473 (inactive) | 4.45 (inactive) | -0.534 (inactive) | 0.395 | -0.0095 | 0.726 | 0.488 | 2.06
4 | C[N+](C)(C)CCCC[C@@H]1NC(=O)[C@@H]2C[C@H](C(=O)NCCCCCCNC(=O)CS)[C@H](c3cccc(OCCO)c3)N2C1=O | 1.89 | -0.208 | -0.379 | 0.552 | 1.27 | 1.2 | 0.332 | 1.29 | 0.585 | -1.45 (inactive) | -0.326 | 0.214 (inactive) | -0.555 (inactive) | -0.671 (inactive) | -0.29 (inactive) | -1.12 | -0.231 | 0.23 | 1.87 | 1.54
5 | C=C(C(=O)CC[C@@H](OC(C)=O)c1ccc(OCCO)cc1)C(C)C | 0.521 | 0.0161 | 0.019 | 0.933 | 0.627 | 1.29 | -0.316 | -0.12 | 0.0487 | -1.08 (inactive) | 0.177 | 0.118 (inactive) | -0.73 (inactive) | 1.68 (inactive) | 1.05 (inactive) | -0.41 | -0.148 | 0.698 | 1.02 | 0.0191
6 | Cc1ccc(S[C@]2(C(=O)NCCCN(C)C)CC(=O)N(Cc3ccccc3)[C@@H]2c2ccc(CO)cc2)cc1 | -0.786 | -0.335 | -0.371 | -0.865 | 0.0417 | -0.734 | 0.803 | -1.53 | -0.0701 | -1.1 (inactive) | -0.2 | -0.533 (inactive) | 0.294 (inactive) | -0.232 (inactive) | 0.529 (inactive) | -0.689 | -0.0494 | -0.883 | -0.623 | -1.02
7 | O=C1C[C@@](C(=O)O)(c2ccc([N+](=O)[O-])cc2)[C@@H](c2ccc(CO)cc2I)N1C1CCCCC1 | 0.806 | 0.796 | 0.113 | 0.873 | 0.539 | 0.293 | -0.706 | 0.471 | 0.832 | -0.411 (inactive) | 0.45 | -4.77 (inactive) | -2.27 (inactive) | -0.619 (inactive) | -0.598 (inactive) | 0.988 | 0.0905 | -0.757 | 0.206 | -0.196
8 | COCCOC(=O)N1C(=O)[C@@]2(c3cc(C#CCC(C(=O)OC)C(=O)OC)ccc31)[C@H](c1ccc(OCCO)cc1)N1[C@H](c3ccccc3)[C@H](c3ccccc3)OC(=O)[C@H]1[C@@H]2C(=O)NC[C@H](O)c1ccccc1 | 1.18 | 1.22 | 0.418 | 0.952 | 1.29 | 1.7 | -0.95 | 1.15 | 0.422 | -0.056 (inactive) | 0.354 | -1.84 (inactive) | -1.29 (inactive) | -1.56 (inactive) | -0.526 (inactive) | 0.521 | 0.281 | 1.72 | 1.18 | 2.14
9 | Cc1ccc(N2C(=O)c3ccccc3[C@@H](C(=O)NC(C)C)[C@@H]2c2ccc(CO)cc2)nc1 | 0.621 | 0.708 | -0.291 | -0.756 | 0.931 | 1.55 | -1.05 | -0.362 | 0.692 | 1.25 (inactive) | 0.635 | -2.73 (inactive) | -1.83 (inactive) | 0.351 (inactive) | 0.807 (inactive) | -0.896 | -0.104 | -1.73 | 2.08 | -0.473
10 | COc1ccc([Si](C)(C)[C@H]2[C@H](CCO)O[C@@]3(C(=O)N(Cc4ccccc4)c4ccc(N5C(=O)COc6ccccc65)cc43)[C@@H]2C)cc1 | -0.12 | -0.127 | -0.0125 | 0.26 | -0.242 | -0.116 | 0.771 | -0.0702 | 1.1 | -0.369 (inactive) | 0.19 | -6.69 (inactive) | -0.539 (inactive) | -0.258 (inactive) | -0.81 (inactive) | 0.0375 | 0.189 | -0.503 | 0.105 | 1.92
